Assay outcomes from PubChem BioAssay.
IMPase Li cell: qHTS Assay for Identifying the Cell-Membrane Permeable IMPase Inhibitors: Potentiation with Lithium | 210,000 compounds, 0.35% hits | Potency, µM (series often up to 59.4 µM), for inactives: top-dose activity, negative = IMPase inhibition, usual class: inhibitors | CHO-M1 cells, IP1 TR-FRET (IP-One), carbachol + lithium | AID 1457, 2008;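 also: IP1 builds up when IMPase is blocked and the TR-FRET signal falls; potency is read from the fitted curve at half-maximal effect; plate controls were basal vehicle for no effect and high inhibitor control for full effect; nearly all actives have a fitted effect of over 50% in size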
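Readout is a homogeneous TR-FRET IP1 immunoassay (Ex 320, Em 665 and 620), where raised cytosolic IP1 lowers signal. Cells were CHO-M1 treated 30 min at 37C with test compounds plus a little lithium; AC50 values came from Hill-equation fitting.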
ALOX12 inhib: qHTS Assay for Inhibitors of 12-hLO (12-human lipoxygenase) | purified 12-hLO, xylenol orange hydroperoxide absorbance | Polyunsaturated fatty acid lipoxygenase ALOX12 (Homo sapiens), P18054 | Potency, µM (titrated, usually from 57.1 µM), inactives show top-dose activity change, negative = inhibition, most hits filed as inhibitors | 150,000 compounds, 0.12% hits; also: potency is read from the fitted curve at half-maximal effect; nearly all actives have a fitted effect of over 55% in size
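Purified human 12hLO (150 nM), preincubated 15 min with compound, then 40 uM arachidonic acid for 30 min, room temperature, Hepes pH 7.0 with 0.01% Triton X-100. Hydroperoxide detected by ferrous iron/xylenol orange; 573/405 nm absorbance ratio gives reaction progress.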
PNC inhibitor: High Content Assay for Compounds that inhibit the Assembly of the Perinucleolar Compartment. activity change (PNC), negative = inhibition, % at 10 µM. PC3M PTB-GFP, PNC prevalence imaging, 16 h; active compounds read low. 140,000 compounds, 3.1% hits;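 active = readout at or below -70, meaning at least 70% loss of cells showing the perinucleolar compartment, a nuclear body marking cancer cells; inconclusive = readout between -30 and a set limit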;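 also: plate controls were DMSO wells for no effect and camptothecin positive control wells for full effect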
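Read-out is percentage of cells bearing a perinucleolar compartment, from automated 20x imaging of fixed, Hoechst-stained PC3M PTB-GFP cells. Cells were seeded 4 h, then exposed 16 h to compound (23 nl of library stock) in duplicate plates.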
IMPase inh: qHTS Assay for Identifying the Cell-Membrane Permeable IMPase Inhibitors | CHO-M1 cells, IP1 accumulation, HTRF TR-FRET ratio | inhibition (IP1 accumulation), % at 46.1 µM | 120,000 tested, under 10 active | AID 901, 2007 | Inositol monophosphatase 1 (Rattus norvegicus), P97697; active = well fitted curve in the direction sought with a large enough effect in the signal ratio, not every such curve was filed as active; inconclusive = small, poorly fitted or top-dose-only effect, or a change in a side signal; inactive = no such curve, though single readings can be large or run the other way; the % refers to the signal ratio;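 also: cells stimulated with carbachol in lithium chloride buffer; plate controls were DMSO basal wells for no effect and reference inhibitor wells for full effect; higher means more IMPase inhibition seen as more IP1 and lower FRET ratio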
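Measured: the HTRF emission ratio (665/620 nm) plus the 620 nm donor channel, each fitted to the Hill equation to give AC50. Cells were CHO-M1 given compounds up to 46 uM and a 30 min carbachol stimulation at 37C.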
ALDH1A1 inh: qHTS Assay for Inhibitors of Aldehyde Dehydrogenase 1 (ALDH1A1); Aldehyde dehydrogenase 1A1 (Homo sapiens), P00352; AID 1030, 2008; Purified ALDH1A1, NADH fluorescence, propionaldehyde substrate; Potency, µM (titrated, usually from 75.3 µM), for the others: at the highest dose activity, negative = inhibition, hits mostly inhibitors; 220,000 compounds, 7.3% hits; active = well fitted inhibition curve with a large enough effect, not every such curve was filed as active; inconclusive = small, poorly fitted or top-dose-only effect, or another doubt; inactive = no such curve, though single readings can be large or run the other way;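 also: potency is read from the fitted curve at half-maximal effect; plate controls were no enzyme wells and a reference inhibitor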
Target sequence (P00352 whole entry, looked up): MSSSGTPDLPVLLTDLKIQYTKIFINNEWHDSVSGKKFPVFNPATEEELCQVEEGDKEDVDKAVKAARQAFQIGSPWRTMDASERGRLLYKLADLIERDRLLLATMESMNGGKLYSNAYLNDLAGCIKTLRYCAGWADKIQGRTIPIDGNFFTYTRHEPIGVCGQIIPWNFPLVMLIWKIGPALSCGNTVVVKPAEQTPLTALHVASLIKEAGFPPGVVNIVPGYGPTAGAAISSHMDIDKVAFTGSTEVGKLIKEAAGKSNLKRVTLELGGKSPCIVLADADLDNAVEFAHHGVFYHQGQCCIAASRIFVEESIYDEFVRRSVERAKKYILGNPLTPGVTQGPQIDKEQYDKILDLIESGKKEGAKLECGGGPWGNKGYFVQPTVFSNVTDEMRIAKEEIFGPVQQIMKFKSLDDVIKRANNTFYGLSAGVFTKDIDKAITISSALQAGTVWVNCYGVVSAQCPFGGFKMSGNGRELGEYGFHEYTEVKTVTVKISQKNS
HPGD inh: qHTS Assay for Inhibitors of HPGD (15-Hydroxyprostaglandin Dehydrogenase); 150,000 compounds, 4.3% hits; 15-hydroxyprostaglandin dehydrogenase [NAD(+)] (Homo sapiens), P15428; Potency, µM, for inactives: top-dose activity change, negative = inhibition, hits mostly inhibitors; AID 894, 2007; purified HPGD, NADH fluorescence kinetic, PGE2 substrate; active = well fitted inhibition curve with a large enough effect, not every such curve was filed as active; inconclusive = small, poorly fitted or top-dose-only effect, or another doubt; inactive = no such curve, though single readings can be large or run the other way; also: potency is read from the fitted curve at half-maximal effect
Target sequence (P15428 whole entry, looked up): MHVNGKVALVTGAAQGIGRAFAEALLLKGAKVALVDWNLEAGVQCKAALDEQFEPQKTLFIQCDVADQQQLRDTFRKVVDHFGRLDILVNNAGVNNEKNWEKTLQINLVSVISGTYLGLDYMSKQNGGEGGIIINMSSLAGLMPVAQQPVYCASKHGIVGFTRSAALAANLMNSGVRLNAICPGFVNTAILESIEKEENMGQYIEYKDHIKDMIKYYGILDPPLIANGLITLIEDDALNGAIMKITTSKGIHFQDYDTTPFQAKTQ
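20 nM HPGD preincubated 15 min at room temperature with compound in 50 mM Tris-HCl pH 8, 0.01% Tween 20. Started with 1 mM NAD+ and 30 uM prostaglandin E2; NADH fluorescence (360/450 nm) read 5 times over 30-s intervals, last minus first.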
* = called active by the depositor; [ ] = another dose, or the depositor's remark. This is a sample that favours compounds with a hit; in the whole collection about 11% have one here. Unless noted, calls follow the shape of the dose curve; as a rule, active = well fitted curve in the direction sought with a large enough effect; inconclusive = small, poorly fitted or top-dose-only effect, or another doubt; inactive = no such curve, though single readings can be large; an effect the other way counts as inactive or inconclusive. Unless noted, % is scaled to controls: 0 for no effect and ±100 for the full control effect.

What do the screens show for `COCC(C)NC(C(=O)Nc1ccc(C)c(Cl)c1)c1ccccc1` (stereo not drawn)?
IMPase Li cell: 33%[38.3 µM]; ALOX12 inhib: 4%; PNC inhibitor: 41; IMPase inh: 3; ALDH1A1 inh: inconclusive; HPGD inh: -11%

What do the screens show for `CCOC(=O)C1CCCN(C(=O)/C=C/c2ccc(Cl)cc2)C1` (stereo not drawn)?
IMPase Li cell: 4%; ALDH1A1 inh: -6%

How did CN(CCc1ccccn1)C(=O)CC1C(=O)NCCN1Cc1ccccc1C(F)(F)F (stereo not drawn) do in these assays?
IMPase Li cell: 3%; ALDH1A1 inh: inconclusive

What do the screens show for `CC(C)=NOc1cc(NC(=O)CCl)cc([N+](=O)[O-])c1`?
IMPase Li cell: -3%; ALOX12 inhib: -2%; PNC inhibitor: 20; ALDH1A1 inh: 0.18µM*; HPGD inh: -10%

What do the screens show for `O=C(/C=C/c1ccccc1Cl)NCCc1ccccc1`?
IMPase Li cell: 3%[38.3 µM]; ALOX12 inhib: -10%; PNC inhibitor: 24; IMPase inh: inconclusive; ALDH1A1 inh: -7%; HPGD inh: 16µM*

Results for Cc1ccc2oc(-c3ccc(C)c(NC(=O)Cc4cccs4)c3)nc2c1 ?
IMPase Li cell: 13µM*; ALOX12 inhib: 2%; PNC inhibitor: 3; IMPase inh: 2; ALDH1A1 inh: inconclusive; HPGD inh: inconclusive

What do the screens show for `CNC(=O)[C@@]1(C)C=C[C@@H](Cc2ccccc2)N1C(=O)OC`?
IMPase Li cell: 3%; ALOX12 inhib: 0%; PNC inhibitor: -96*; ALDH1A1 inh: 9%; HPGD inh: -4%

What do the screens show for `C1CCN2C[C@H]3C[C@H](CN4CCCCC34)C2C1` (stereo partly drawn)?
IMPase Li cell: 13%; ALOX12 inhib: 0%; ALDH1A1 inh: 1%; HPGD inh: -9%

How did Cn1cc(-c2nc3cncnc3n(Cc3ccc(F)cc3)c2=O)c2ccccc21 do in these assays?
IMPase Li cell: 8%; ALDH1A1 inh: inconclusive

Results for COC(=O)C1=C(C)Nc2nnnn2C1c1ccc(Cl)cc1Cl (stereo not drawn) ?
IMPase Li cell: 20%[38.3 µM]; ALOX12 inhib: -21%; PNC inhibitor: inconclusive; IMPase inh: 1; ALDH1A1 inh: 8.9µM*; HPGD inh: -7%

What do the screens show for `CCN1CCN(C(=O)/C=C/c2ccc(C)o2)CC1`?
IMPase Li cell: 8%; ALOX12 inhib: -1%; PNC inhibitor: 0; IMPase inh: 10; ALDH1A1 inh: -10%; HPGD inh: -13%

What do the screens show for `O=C(/C=C(\c1ccccc1)n1cncn1)c1ccccc1`?
IMPase Li cell: -9%; ALOX12 inhib: -1%; PNC inhibitor: -15; ALDH1A1 inh: inconclusive; HPGD inh: -2%

How did COc1cc([C@@H]2Nc3c(F)cccc3[C@@H]3C=CC[C@@H]32)cc(Br)c1OC do in these assays?
IMPase inh: 5

Results for CCOc1ccc2c(O)csc2c1 ?
IMPase Li cell: 0%[38.3 µM]; ALOX12 inhib: -8%; PNC inhibitor: 1; IMPase inh: 7; ALDH1A1 inh: 25µM*; HPGD inh: -16%

Results for Cn1c(=O)c2c(ncn2CC(=O)N/N=C/C(Cl)=C/c2ccccc2)n(C)c1=O ?
IMPase Li cell: 14%; ALOX12 inhib: 3%; PNC inhibitor: -6; IMPase inh: 2; ALDH1A1 inh: inconclusive; HPGD inh: -7%

Results for C=C1CCC2C(CC2(C)C)C(=C)CC/C1=N/O (stereo not drawn) ?
IMPase Li cell: 19%; ALOX12 inhib: 7%; ALDH1A1 inh: 0%; HPGD inh: -6%

What do the screens show for `COc1ccc(-n2c(C)cc(/C=C3\SC(=S)NC3=O)c2C)cc1`?
IMPase Li cell: 23%; ALDH1A1 inh: inconclusive

How did c1ccc(Cn2cnc3ccccc32)cc1 do in these assays?
IMPase Li cell: 1%; ALOX12 inhib: 7%; PNC inhibitor: -8; IMPase inh: 9; ALDH1A1 inh: 2%; HPGD inh: 2%

Results for COc1ccc(-n2cc(-c3ccccc3)nc2SC)cc1 ?
IMPase Li cell: 3%; ALOX12 inhib: -1%; PNC inhibitor: -85*; IMPase inh: 3; ALDH1A1 inh: 11%; HPGD inh: -20%

What do the screens show for `COc1ccc(CNC(=O)CCc2nc(-c3ccccc3F)no2)c(OC)c1`?
IMPase Li cell: 8%[38.3 µM]; ALOX12 inhib: 4%; PNC inhibitor: -7; IMPase inh: 6; ALDH1A1 inh: 10µM*; HPGD inh: -10%

How did O=C(CSCc1ccccc1Cl)NN=C1CCCCCC1 do in these assays?
IMPase Li cell: -5%[38.3 µM]; ALOX12 inhib: -1%; PNC inhibitor: inconclusive; IMPase inh: 1[1.84 µM]; ALDH1A1 inh: 22µM*; HPGD inh: -17%

How did S=C(c1cn(CCOc2cccc3ccccc23)c2ccccc12)N1CCCC1 do in these assays?
IMPase Li cell: 3%; ALOX12 inhib: -1%; PNC inhibitor: 31; ALDH1A1 inh: 28µM*; HPGD inh: -11%

How did COC(=O)COc1ccc(S(=O)(=O)NCCC2=CCCCC2)cc1 do in these assays?
IMPase Li cell: 17%[38.3 µM]; ALOX12 inhib: 7%; PNC inhibitor: 10; IMPase inh: -7[1.84 µM]; ALDH1A1 inh: 22µM*; HPGD inh: -1%

How did Cc1cccc(NC(=O)NCCN2C(=O)C3C4C=CC(C4)C3C2=O)c1 (stereo not drawn) do in these assays?
IMPase Li cell: -1%[38.3 µM]; ALOX12 inhib: -3%; PNC inhibitor: inconclusive; IMPase inh: 4; ALDH1A1 inh: inconclusive; HPGD inh: 0%

What do the screens show for `COc1cc(OC)cc(C(=O)N[C@H](C(=O)Nc2ccccc2N2CCOCC2)C(C)C)c1`?
IMPase Li cell: 26%[38.3 µM]; ALOX12 inhib: 0%; PNC inhibitor: -28; IMPase inh: -1; ALDH1A1 inh: inconclusive; HPGD inh: -8%

What do the screens show for `C=C(CO)C1Cc2c(ccc3c(=O)c4c(oc23)COc2cc(OC)c(OC)cc2-4)O1` (stereo not drawn)?
IMPase Li cell: 18%; ALOX12 inhib: -3%; IMPase inh: -8; ALDH1A1 inh: -11%; HPGD inh: -4%

Results for COc1ccc(OC)c(NC(=O)c2ccc3nc(-c4ccccc4)c(-c4ccccc4)nc3c2)c1 ?
IMPase Li cell: -1%; ALOX12 inhib: 1%; PNC inhibitor: -28; IMPase inh: 6; ALDH1A1 inh: 10µM*; HPGD inh: -11%
